Screens deposited in PubChem BioAssay by several laboratories.
Shown are actives, neighbours in structure and some others; about 3.1% of the full set was active somewhere.
BioA inh: M. tuberculosis BioA enzyme inhibitors, primary screen, biochemical, plate reader, single point, HTS; purified M. tuberculosis BioA enzyme; inhibition, % at 9.99 µM; hit rate 0.096% among 360,000; in the data active = inhibition above about 40%
FadD28 binding: inhibitors of FadD28 bisubstrate probe binding, primary screen, biochemical, fluorescence polarization, single point. Mycobacterium tuberculosis FadD28 fatty-acid-AMP ligase. inhibition, % at 12.5 µM. hit rate 0.22% among 360,000; in the data active = inhibition above about 8.5%, passing the limit was not always enough
FBA Mtb inh: Mtb FBA enzyme inhibitors, primary screen, biochemical, fluorescence, strain H37Rv; Fructose-bisphosphate aldolase (Mycobacterium tuberculosis (strain ATCC 25618 / H37Rv)), …; inhibition, % at 1 µM; hit rate 2.3% among 360,000; purified M. tuberculosis FBA, fluorescence read-out;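 also: 0% = vehicle and 100% = reference inhibitor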
Target sequence (P9WQA3 whole entry, looked up): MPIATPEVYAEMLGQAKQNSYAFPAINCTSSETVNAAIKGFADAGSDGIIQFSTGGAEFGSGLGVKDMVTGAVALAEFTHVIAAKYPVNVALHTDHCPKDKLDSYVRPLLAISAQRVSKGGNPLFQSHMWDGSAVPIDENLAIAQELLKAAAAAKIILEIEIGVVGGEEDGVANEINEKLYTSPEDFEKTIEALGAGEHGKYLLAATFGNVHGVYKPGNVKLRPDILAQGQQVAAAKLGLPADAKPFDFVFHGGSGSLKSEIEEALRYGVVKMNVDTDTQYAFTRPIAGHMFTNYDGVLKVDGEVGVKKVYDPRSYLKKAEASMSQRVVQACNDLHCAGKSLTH
SARS 3CLpro inh: SARS-CoV 3CLpro protease inhibitors, primary screen, biochemical, quenched FRET | recombinant SARS-CoV 3CLpro, quenched FRET peptide cleavage | hit rate 0.14% among 290,000 | inhibition, % at 6 µM | Replicase polyprotein 1ab (Severe acute respiratory syndrome coronavirus), P0C6X7; in the data active = inhibition above about 12%
GDH-TPI counter-1: GDH-TPI coupling enzyme inhibitors, primary screen, artefact control for M. tuberculosis FBA inhibitor project, biochemical, absorbance, full deck; AID 588335, 2011; inhibition, % at 4.8 µM; hit rate 1.2% among 360,000; GDH-TPI coupled enzyme counterscreen, NADH absorbance; in the data active = inhibition above about 30%;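 also: 0% = DMSO wells and 100% = wells lacking the enzyme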
Mtb FBA inh conf: M. tuberculosis aldolase blockers, biochemical, fluorescence, strain H37Rv, confirmation. inhibition, % at 1 µM. hit rate 78% among 5,600. purified M. tuberculosis FBA, fluorescence read-out. shares compounds with FBA Mtb inh;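 also: 0% = vehicle wells and 100% = reference inhibitor wells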
GDH-TPI counter-2: GDH-TPI coupling enzyme inhibitors, artefact control for M. tuberculosis FBA inhibitor project, biochemical, fluorescence, high throughput; shares compounds with FBA Mtb inh; GDH-TPI coupled enzyme counterscreen; inhibition, % at 1 µM; hit rate 81% among 5,600; in the data active = inhibition above about 10%
GDH-TPI dose: GDH-TPI coupling enzyme inhibitors, dose response, artefact control for M. tuberculosis FBA inhibitor project, biochemical, fluorescence, IC50. shares compounds with FBA Mtb inh. GDH-TPI coupled enzyme assay, artifact counterscreen. IC50, µM. hit rate 79% among 170; call rule not given here
The depositor's hits bear a star; · = no result given; + = active, no number. Rule as the data show it, unless noted: active = inhibition above about 27%; inactive = the rest.

SMILES | BioA inh | FadD28 binding | FBA Mtb inh | SARS 3CLpro inh | GDH-TPI counter-1 | Mtb FBA inh conf | GDH-TPI counter-2 | others
CN(C)C=Nc1ccc2nc3c(cc2c1)[nH]c1ccccc13 | · | 0 | 51* | -9 | 18 | 172* | 144*
CCn1ccnc1CN(C)Cc1cn[nH]c1-c1ccc(F)cc1F | 0 | -2 | 91* | 2 | 1 | 0 | -5
CC1=CC=CN2CC(O)CN=C12 (stereo not given) | · | -1 | 30* | -1 | 8 | + | +
O=C(Cc1ccncc1)NCC[C@@H]1CC[C@@H](NC(=O)C2CCC2)[C@H](CO)O1 | 0 | · | · | · | · | · | ·
O=S1(=O)N=C(N(CCO)/N=C/c2ccc(Cl)cc2)c2ccccc21 | 8 | -1 | -4 | 2 | 15 | · | ·
CSC1=NC(NCCCO)c2c(sc3c2CC(C)(C)OC3)N1 (stereo not given) | · | -2 | 28* | -1 | 12 | 107* | 92*
CC(C)C#Cc1cnc2c(c1)C(=O)N([C@@H](C)CO)C[C@@H](C)[C@H](CN(C)C(=O)C1CCC1)O2 | 0 | · | · | · | · | · | ·
Cc1ccc(NC(=O)CN2C(=O)S/C(=C\c3cccn3-c3cccc(C(=O)O)c3)C2=O)cc1C | · | -1 | 0 | 4 | -1 | · | ·
CCCC#Cc1ccc([C@H]2[C@H](CO)N3CCCCN(Cc4cccnc4)C[C@@H]23)cc1 | -3 | · | · | · | · | · | ·
Cc1c(C)c2ccc(OC(C)C(=O)NC3CCN(Cc4ccccc4)CC3)cc2oc1=O (stereo not given) | 1 | -3 | 84* | 3 | -7 | 8 | -3
CN1C(=O)c2ccccc2N(C)C1c1ccc2c(c1)OCO2 (stereo not given) | 2 | -4 | 101* | 7 | -5 | 63* | 39*
Cn1c(-c2ccc(N)cc2)nc2ccccc21 | 0 | -2 | 88* | -2 | -4 | + | +
CCCS(=O)(=O)NCCc1csc(-c2ccc(OC)c(OC)c2)n1 | 15 | 1 | 35* | -2 | 5 | 92* | 78*
CCNC(=O)/C(C#N)=C/c1c(N2CC(C)OC(C)C2)nc2ccccn2c1=O (stereo not given) | 0 | 2 | 3 | 0 | 27 | · | ·
CCOc1cccc(-c2cnc3cccnn23)c1 | 2 | -4 | 73* | · | 16 | -3 | -6
Cc1ccc2[nH]c(=O)c3cc(C(=O)NCCN4CCN(C)CC4)sc3c2c1 | -1 | -3 | 49* | -7 | 22 | 196* | 159*
CCOC(=O)N1CCN(C(=O)c2ccc3nc(-c4ccccc4)c(-c4ccccc4)nc3c2)CC1 | 0 | 0 | 35* | 4 | 25 | 99* | 67*
COc1ccc(S(=O)(=O)Nc2ccc3c(c2)C(=O)N([C@@H](C)CO)C[C@@H](C)[C@@H](CN(C)Cc2ccc(C(F)(F)F)cc2)O3)cc1 | -2 | · | · | · | · | · | ·
CN1Cc2c(N3CCOCC3)nc3sc(C#N)c(N)c3c2CC1(C)C | · | -2 | 78* | 3 | 6 | 14 | -5 | GDH-TPI dose=1.8*
CN(C)c1ccc(/C=N/NC(=O)c2ccccc2Cl)cc1 | 1 | 2 | 2 | 4 | 26 | · | ·
COc1ccc(NC(=O)Nc2ccc3c(c2)C(=O)N([C@H](C)CO)C[C@H](C)[C@@H](CN(C)C)OCCCC[C@H](C)O3)cc1 | -1 | · | · | · | · | · | ·
O=C1c2ccccc2C(=O)N1c1nc2nccc(-c3ccccc3)n2n1 | -1 | -1 | 32* | 6 | 8 | 31* | 35*
COc1ccc(/C(N)=N/OC(=O)CCc2ccccc2)cc1OC | · | -1 | 2 | 5 | 9 | · | ·
CC(=O)N1CCc2c(sc(NC(=O)C3CCCN3S(=O)(=O)c3cccs3)c2C#N)C1 (stereo not given) | 3 | 0 | 33* | · | 8 | 48* | 35*
CC(=O)Nc1ccc(S(=O)(=O)Nc2nc3ccccc3nc2Nc2ccccc2)cc1 | · | 2 | 82* | 2 | 7 | + | +
SMILES | BioA inh | FadD28 binding | FBA Mtb inh | SARS 3CLpro inh | GDH-TPI counter-1 | Mtb FBA inh conf | GDH-TPI counter-2 | others
COc1cc2cc(CN(CCCO)S(=O)(=O)c3ccccc3)c(=O)[nH]c2cc1OC | 2 | -4 | 55* | -7 | 37* | 2 | -2
Cc1ccc2c(c1)COc1c3ccc(C(=O)NC(C)C)cc3nn1-2 | -2 | 0 | 23 | · | 11 | · | ·
COc1cccc(Cn2c3ccc(NC(=O)Cc4ccccc4C)cc3c(=O)n2C)c1 | -1 | 1 | 89* | · | 3 | + | +
Cc1noc(C)c1S(=O)(=O)Nc1ccc2c(c1)CC(=O)N([C@@H](C)CO)C[C@@H](C)[C@H](CN(C)S(=O)(=O)c1ccccc1)O2 | 2 | · | · | · | · | · | ·
CN(C)c1nc(-c2cccs2)cc(C(F)(F)F)c1C#N | 1 | -4 | 35* | -3 | 17 | 0 | -4
O=C(NCc1ccccn1)c1coc(=O)c(Br)c1 | 4 | -1 | 78* | -4 | 12 | -4 | -6
CC(C)Sc1nc(NCc2ccco2)c2c3c(sc2n1)COC(C)(C)C3 | -1 | -3 | 85* | 0 | 9 | + | +
COCCCNc1ccn2nc(-c3cccc(Cl)c3)cc2n1 | -2 | -1 | 35* | · | 0 | 9 | -2
CC(C)CC#Cc1ccc2c(c1)O[C@@H](CN(C)S(=O)(=O)c1cccc(F)c1)[C@H](C)CN([C@H](C)CO)S2(=O)=O | -1 | · | · | · | · | · | ·
C[C@@H](NC(=O)C[C@@H]1C[C@H]2c3cc(NC(=O)c4cccnc4)ccc3O[C@H]2[C@H](CO)O1)c1ccccc1 | 21 | · | · | · | · | · | ·
CCC(CO)Nc1ccn2nc(-c3cccc(Cl)c3)cc2n1 (stereo not given) | 2 | -3 | 31* | · | 7 | 28* | 21*
Cc1noc(C)c1S(=O)(=O)Nc1ccc2c(c1)C(=O)N([C@H](C)CO)C[C@H](C)[C@H](CN(C)CC1CCCCC1)O2 | 3 | · | · | · | · | · | ·
Cc1ccc(CNC(=O)c2c(-c3ccccc3)sc3ccccc23)o1 | 1 | -2 | -1 | · | 13 | · | ·
COc1ccc(-c2cc3cc(OC)c(OC)cc3c(C)n2)cc1 | 7 | -1 | 47* | -6 | -5 | 73* | 55*
O=C(NCC[C@@H]1CC[C@@H](NS(=O)(=O)c2ccc(F)cc2)[C@@H](CO)O1)Nc1ccc(Cl)cc1 | 4 | · | · | · | · | · | ·
